From PubChem BioAssay (NCI) come the findings set out here.

About 83,000 compounds went through this panel and 20% of them were active in at least one assay; those are over-represented in the sample as a whole.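 Activity criterion: percent growth below 10, measured after cells in 96-well plates were exposed to a single compound concentration for 48 hours.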 Values without a mark were called inactive. Activity calls are given as the source filed them.

Assay in all cases: NCI-60 one-dose screen, 48 h (100 = growth as untreated, 0 = no growth, -100 = all killed)
One experiment has as its system SK-MEL-2 melanoma. To be noted: 10 µM.
The subject of a further experiment is EKVX NSCLC. To be noted: 10 µM unless noted.
Another experiment deals with SN12C renal. Conditions: 10 µM unless noted.
The next experiment relates to UO-31 renal. Conditions: 10 µM unless noted.
For the next experiment, the system named is ACHN renal. To be noted: 10 µM unless noted.
The next experiment has as its system A498 renal. Conditions: 10 µM unless noted.
In the next experiment the test system is CCRF-CEM leukemia. Conditions: 10 µM unless noted.
The next experiment concerns MOLT-4 leukemia. To be noted: 10 µM unless noted.
A further experiment has as its system SR leukemia. Conditions: 10 µM unless noted.
In a further experiment the test system is RPMI-8226 leukemia. To be noted: 10 µM unless noted.
For a further experiment, the system named is OVCAR-8 ovarian. Conditions: 10 µM unless noted.
In a further experiment the test system is OVCAR-5 ovarian. To be noted: 10 µM unless noted.
The next experiment has as its system OVCAR-4 ovarian. Conditions: 10 µM unless noted.
The subject of the next experiment is SK-OV-3 ovarian. To be noted: 10 µM unless noted.
A further experiment deals with IGROV1 ovarian. To be noted: 10 µM unless noted.
The subject of another experiment is OVCAR-3 ovarian. To be noted: 10 µM unless noted.
A further experiment deals with HS 578T breast. To be noted: 10 µM.
The test system of the next experiment is NCI/ADR-RES ovarian. To be noted: 10 µM unless noted.
For the next experiment, the system named is TK-10 renal. To be noted: 10 µM unless noted.
The subject of the next experiment is CAKI-1 renal. To be noted: 10 µM unless noted.

Consider `c1cc[n+](Cc2c3ccccc3cc3c2ccc2ccccc23)cc1`, for which the growth with SK-MEL-2 melanoma is 25%; in the experiment with EKVX NSCLC, 58.3%; in the experiment with SN12C renal it was 0.929% (active); in the experiment with UO-31 renal, 81.9%; with ACHN renal it was 103%; in the experiment on A498 renal, 80.2%. Besides, the growth in the experiment with CCRF-CEM leukemia was 55.5%; with MOLT-4 leukemia it was 25.6%; in the experiment with SR leukemia it was 21.2%; with RPMI-8226 leukemia it was 17.6%; in the experiment on OVCAR-8 ovarian it was 39.8%; with OVCAR-5 ovarian, 81.1%. Also, the growth in the experiment with OVCAR-4 ovarian is 34.4%; with SK-OV-3 ovarian, 87.9%; in the experiment on IGROV1 ovarian, 13.7%; in the experiment with OVCAR-3 ovarian it was 36%; in the experiment on HS 578T breast it was 13.3%; with NCI/ADR-RES ovarian, 99.3%.

For the molecule `CCOC(=O)Sc1ncnc2nc[nH]c12`, the growth with SK-MEL-2 melanoma is 27.9%; in the experiment on EKVX NSCLC, 97.9%; with UO-31 renal it was 41%; in the experiment on TK-10 renal, 23.2%; in the experiment on ACHN renal, 70%; in the experiment on A498 renal, 84%. Besides, the growth is 13.5% in the experiment with CCRF-CEM leukemia; 4.03% (active) in the experiment with MOLT-4 leukemia; 9.18% (active) in the experiment on SR leukemia; 18.5% with OVCAR-8 ovarian; 47.2% in the experiment on OVCAR-5 ovarian; 35.1% with OVCAR-4 ovarian. The growth in the experiment on SK-OV-3 ovarian is 23.9%; with IGROV1 ovarian, 45.1%; in the experiment with OVCAR-3 ovarian it was 26.4%; in the experiment on HS 578T breast, 76.2%; in the experiment on NCI/ADR-RES ovarian it was 37%.

In the case of `COc1cc2c(cc1OCCCCCCN1CCN(c3ncnc4ccccc34)CC1)N=CC1CCCN1C2=O` (centres undefined), the growth in the experiment with SK-MEL-2 melanoma was 3.62% (active); in the experiment on EKVX NSCLC it was -8.7% (active); in the experiment with SN12C renal it was -10.4% (active); in the experiment with ACHN renal, 0.483% (active); in the experiment with CAKI-1 renal it was -19.6% (active); with CCRF-CEM leukemia, -32.8% (active). In addition, the growth was -32.1% (active) in the experiment with MOLT-4 leukemia; -29.6% (active) in the experiment on SR leukemia; -47.4% (active) with RPMI-8226 leukemia; -12.1% (active) in the experiment with OVCAR-8 ovarian; 10.2% in the experiment on OVCAR-5 ovarian; -14.4% (active) in the experiment with OVCAR-4 ovarian. Also, the growth was 20.7% in the experiment with SK-OV-3 ovarian, 1.08% (active) in the experiment on IGROV1 ovarian, -6.78% (active) with OVCAR-3 ovarian and 6.93% (active) with NCI/ADR-RES ovarian.

Regarding `Clc1nc(Cl)c2ncn(C/C=C\Cn3cnc4c(Cl)nc(Cl)nc43)c2n1`, the growth is 23.5% in the experiment with SK-MEL-2 melanoma; -68% (active) in the experiment with EKVX NSCLC; -11.3% (active) in the experiment on SN12C renal; -45.6% (active) with TK-10 renal; -94.5% (active) in the experiment on ACHN renal; -97.2% (active) in the experiment on CAKI-1 renal. Further, the growth is -18.2% (active) with A498 renal; -73.4% (active) in the experiment with CCRF-CEM leukemia; -55.4% (active) in the experiment with MOLT-4 leukemia; -48.2% (active) with SR leukemia; -61.2% (active) in the experiment with RPMI-8226 leukemia; -57.4% (active) in the experiment with OVCAR-8 ovarian. The growth with OVCAR-5 ovarian is -9.17% (active); in the experiment with OVCAR-4 ovarian it was -89.2% (active); in the experiment on SK-OV-3 ovarian, 32.8%; in the experiment with IGROV1 ovarian, -82.3% (active); in the experiment on OVCAR-3 ovarian, -97% (active); in the experiment on HS 578T breast, -41.5% (active). In addition, the growth in the experiment on NCI/ADR-RES ovarian was 30.1%.

As to `COc1c(C(NC(=O)c2ccccc2)c2sccc2C)cc(Cl)c2cccnc12` (centres undefined), the growth with SK-MEL-2 melanoma was 108%; in the experiment with EKVX NSCLC, 100%; with UO-31 renal it was 89.9%; in the experiment with TK-10 renal, 98.4%; in the experiment with ACHN renal, 104%; in the experiment with CAKI-1 renal, 95.4%. Besides, the growth with CCRF-CEM leukemia is 83.9%; in the experiment on MOLT-4 leukemia it was 85.7%; in the experiment with SR leukemia it was 90%; in the experiment with RPMI-8226 leukemia, 89.1%; in the experiment with OVCAR-8 ovarian it was 96.8%; in the experiment with OVCAR-5 ovarian, 96.6%. The growth is 112% with OVCAR-4 ovarian; 89.3% in the experiment on SK-OV-3 ovarian; 106% with IGROV1 ovarian; 117% with OVCAR-3 ovarian; 98.6% with HS 578T breast; 98.2% in the experiment on NCI/ADR-RES ovarian.

As to `CCc1cc2c(c3ccc(C(=O)CBr)cc13)CCCC2`, the growth with SK-MEL-2 melanoma was 96.9%; with EKVX NSCLC, 74.3%; in the experiment with UO-31 renal it was 81.4%; in the experiment with TK-10 renal it was 91.9%; in the experiment with ACHN renal, 105%; in the experiment with A498 renal, 102%. Besides, the growth with CCRF-CEM leukemia is 114%; with MOLT-4 leukemia, 85.8%; with SR leukemia, 91.7%; with RPMI-8226 leukemia it was 113%; with OVCAR-8 ovarian it was 105%; in the experiment on OVCAR-5 ovarian it was 91.1%. In addition, the growth in the experiment with OVCAR-4 ovarian was 110%; in the experiment on SK-OV-3 ovarian it was 103%; in the experiment with IGROV1 ovarian, 99.1%; in the experiment with OVCAR-3 ovarian, 102%; in the experiment with HS 578T breast, 98.8%; with NCI/ADR-RES ovarian, 93.5%.

Turning to `CC1(C)NC(=O)c2[nH]c3c(Cl)c(Cl)ccc3c2C1C#N` (centres undefined), the growth is 80.6% in the experiment with SK-MEL-2 melanoma; 67.2% with EKVX NSCLC; 89.5% in the experiment with SN12C renal; 78.6% with ACHN renal; 49.8% with CAKI-1 renal; 62% with MOLT-4 leukemia. The growth is 67.5% in the experiment with SR leukemia; 69.6% with RPMI-8226 leukemia; 89.2% in the experiment with OVCAR-8 ovarian; 85.2% with OVCAR-5 ovarian; 60.7% in the experiment on OVCAR-4 ovarian; 100% in the experiment on SK-OV-3 ovarian. For the same molecule, the growth was 100% with IGROV1 ovarian, 82.4% with OVCAR-3 ovarian and 85% with NCI/ADR-RES ovarian.

In the case of `N#CC1(C#N)C(c2cccs2)NC(c2cccs2)C1(C#N)C#N` (centres undefined), the growth with SK-MEL-2 melanoma is 102%; in the experiment on EKVX NSCLC, 94%; in the experiment with SN12C renal, 105%; in the experiment on UO-31 renal, 71.4%; in the experiment with ACHN renal it was 102%; with A498 renal, 116%. The growth in the experiment on CCRF-CEM leukemia was 100%; with MOLT-4 leukemia, 95.3%; in the experiment with SR leukemia, 110%; with RPMI-8226 leukemia, 107%; with OVCAR-8 ovarian it was 101%; in the experiment on OVCAR-5 ovarian, 109%. Also, the growth in the experiment on OVCAR-4 ovarian was 92.7%; in the experiment on SK-OV-3 ovarian, 99.1%; in the experiment with IGROV1 ovarian it was 101%; in the experiment on OVCAR-3 ovarian it was 98.1%; in the experiment on HS 578T breast, 104%; in the experiment on NCI/ADR-RES ovarian, 97.6%.
